Bioassay records deposited in PubChem BioAssay by National Center for Advancing Translational Sciences (NCATS).
HTT prom inh: inhibitors of huntingtin promoter activity; HEK293 HTT promoter firefly luciferase reporter, 24 h; Potency, µM (doses to about 57.5 µM), for inactives: top-dose activity change, negative = inhibition, actives largely listed as inhibitors; 48,000 tested, 0.93% active; AID 1508623; note: nearly all actives have a fitted effect of over 50% in size
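Luminescence was read after Dual-Glo reagent and a 10 min room-temperature incubation. Values were normalized to vehicle (0% activity) and zero RLU (-100% activity). Reporter HEK293 cells had been exposed to compounds (up to 57.5 uM final) for 24 h.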
S16 viability: S16 Schwann cell cytotoxicity; S16 Pmp22-F2sN Schwann cells viability, CellTiter-Glo, 24 h; Potency, µM (doses to about 57.5 µM), for inactives: at the top dose activity change, negative = cytotoxicity, hits mostly cytotoxic; 43,000 tested, 0.48% active; AID 1508642; note: % is set by controls: 0 for no effect and ±100 for the full control effect; nearly all actives have a fitted effect of over 65% in size
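Luminescence from CellTiter-Glo, read by CCD camera after a 15 min room-temperature incubation, served as the viability signal. Reporter Schwann cells (S16 Pmp22-F2sN) had been treated with pin-transferred compounds for 24 h at 37C.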
mTORC1 inh: inhibitors of mTORC1 signaling in Tsc2-/- p53-/- MEF cells; Tsc2-/- p53-/- MEF, phospho-rpS6 immunofluorescence/PI, 24 h; Potency, µM (series often up to 38.3 µM), inactives show at the highest dose activity change, negative = inhibition, most hits filed as inhibitors; 44,000 tested, 0.78% active;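 note: plate controls were DMSO for no effect and rapamycin for full effect; nearly all actives have a fitted effect of over 50% in size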
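Cell-based qHTS: Tsc2-/- p53-/- MEF, 24 h cpd, 37 °C; fix/perm, anti-phospho-S6 Alexa-488 + PI; Acumen 488 nm scan; pS6/PI ratio, % positive cells; rapamycin 7.5 nM = inhibition ref; PI count = viability.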
HTT-AS promoter: activators of huntingtin-antisense promoter activity; HEK293 HTT-AS promoter firefly luciferase reporter, 24 h; response scale: percent change from vehicle, -100% = no light; Potency, µM (titrated, usually from 57.5 µM), for the others: at the highest dose activity change, positive = activation, actives largely listed as activators; 48,000 tested, 0.24% active; note: nearly all actives have a fitted effect of over 55% in size
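Luminescence was read after Dual-Glo reagent and a 10 min room-temperature incubation. Values were normalized to vehicle (0% activity) and zero RLU (-100% activity). Reporter HEK293 cells had been exposed to compounds (up to 57.5 uM final) for 24 h.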
FH mod: Identification of activators of human fumarate hydratase by quantitative high-throughput screening | FH coupled MDH/diaphorase resazurin fluorescence, 15 min | Potency, µM (titrated, usually from 79.9 µM), without a hit: top-dose activity change, negative = inhibition, actives largely listed as inhibitors | 54,000 tested, 0.22% active | AID 1347055, 2019; note: % is set by controls: 0 for no effect and ±100 for the full control effect; the screen sought activators but most active calls are inhibition curves; nearly all actives have a fitted effect of over 45% in size
Target sequence (P07954 whole entry, looked up): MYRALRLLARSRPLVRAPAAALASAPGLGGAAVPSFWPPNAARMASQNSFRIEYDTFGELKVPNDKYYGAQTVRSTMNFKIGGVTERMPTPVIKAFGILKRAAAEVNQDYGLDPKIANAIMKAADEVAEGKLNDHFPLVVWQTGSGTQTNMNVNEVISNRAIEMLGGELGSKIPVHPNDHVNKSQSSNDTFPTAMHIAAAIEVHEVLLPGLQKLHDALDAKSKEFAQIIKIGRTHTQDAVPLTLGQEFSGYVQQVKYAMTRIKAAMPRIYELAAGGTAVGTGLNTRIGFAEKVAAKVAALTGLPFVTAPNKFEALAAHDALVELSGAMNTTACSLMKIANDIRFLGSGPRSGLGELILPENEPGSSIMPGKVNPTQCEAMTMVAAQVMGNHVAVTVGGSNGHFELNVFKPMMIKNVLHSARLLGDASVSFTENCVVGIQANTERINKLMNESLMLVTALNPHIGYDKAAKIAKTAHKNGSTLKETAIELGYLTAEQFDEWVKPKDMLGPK
PMP22 txn prim: modulates PMP22 transcription in S16 Schwann cells | S16 Pmp22-F2sN Schwann cells (luciferase reporters placed in the Pmp22 gene), FLuc/NLuc coincidence luminescence, 24 h | 43,000 tested, 2% active | AID 1508649 | Potency, µM (titrated, usually from 57.5 µM), inactives show top-dose activity change, negative = inhibition, hits mostly inhibitors; active = clear falling dose curves in both reporters; inconclusive = both reporters move, but less clearly or upward; inactive = either reporter flat; the % is the NLuc reporter signal; note: % is set by controls: 0 for no effect and ±100 for the full control effect
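Luminescent read-out of sequential FLuc and NLuc signals from a reporter embedded in the Pmp22 3' UTR of S16 Schwann cells, taken after 24 h compound exposure at 37C; compounds reducing both signals score as inhibitors of expression.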
Starred values were filed as active, the others as inactive; ? = inconclusive; . = not tested or not shown; [ ] = dose if it differs, or a comment. Hits are enriched below; roughly 3.3% of the tested compounds scored in any of these assays. Unless noted, calls come from the whole dose curve; as a rule, active = well fitted curve in the direction sought with a large enough effect; inconclusive = small, poorly fitted or top-dose-only effect, or another doubt; inactive = no such curve, though single readings can be large; an effect the other way counts as inactive or inconclusive. Potency is the fitted concentration of half-maximal effect.

SMILES | HTT prom inh | S16 viability | mTORC1 inh | HTT-AS promoter | FH mod | PMP22 txn prim
CCCCN(CC)CCCNC(=O)c1cc2c(=O)oc3ccc(C)cc3c2s1 | -5% | 6% | -2% | -7% | -12% | ?
CCCCOc1ccc(CNC(=O)c2cc3n(n2)CCCN(Cc2ccc(C)cc2)C3=O)cc1 | 25µM* | ? | 16% | -23% | 4% | ?
COc1ccc(N2CCOCC2)c2sc(NC(=O)N3CCC(C)(O)CC3)nc12 | . | . | . | . | 0% | .
Cc1c(Cl)ccc2sc(NC(=O)c3ccc(S(=O)(=O)N4CCCc5ccccc54)cc3)nc12 | -16% | 12% | 15µM* | -17% | 3% | -17%
Cc1ccc(-c2ncn(-c3ccc(Nc4nccc(-c5cccc(N6CCOCC6)c5)n4)cc3)n2)cn1 | 69% | . | . | 1.2µM* | 9%[53.3 µM] | .
Cc1cc(Nc2ccc(Cl)cc2)n2cnnc2n1 | -6% | -5% | 0% | -4% | -37% | -5%
Cc1oc(-c2cccc(Cl)c2)nc1CN1CCCC(C(=O)NCc2ccc(F)cc2)C1 (centres undefined) | 1% | -16% | 3% | -18% | -13% | ?
COc1ccc(-n2nnc(-c3nc(-c4ccccc4C)no3)c2N)cc1Cl | -6% | 0% | -1% | -9% | 6% | -1%
Cc1ccccc1CN1C(=O)C(O)(CC(=O)c2cccc(Br)c2)c2ccccc21 (centres undefined) | ? | -24% | -14% | -29% | 32µM* | ?
O=S(=O)(c1ccccc1)n1nc(-c2ccc(Cl)cc2)nc1NCc1ccccc1 | 10% | ? | 15µM* | 11% | -19% | ?
CC1Cc2cc(S(=O)(=O)NCc3ccccc3)ccc2N1C(=O)C1CCC1 (centres undefined) | ? | 5% | -14% | -30% | -10% | -50%
O=C(Nc1ccc2oc(-c3ccc4ccccc4c3)nc2c1)c1cc(Cl)ccc1Cl | -19% | 0% | 5% | -24% | 3% | 0%
O=C(Nc1cccc(C(F)(F)F)c1)Nc1cccs1 | -23% | ? | -9% | -5% | -8% | ?
O=S(=O)(c1ccccc1)n1nc(-c2ccco2)nc1NCc1ccccc1 | 37% | 6% | 2% | 13µM* | -14% | ?
C=C1C(=O)O[C@@H]2/C=C(\CO)CC/C=C(/C=O)C[C@H](O)[C@@H]12 | . | . | . | . | -2% | .
Cc1ccc(CN2CCCn3nc(C(=O)NCc4cc(C)ccc4C)cc3C2=O)cc1 | 28µM* | -28% | 0% | -21% | -16% | 7%
COc1ccccc1C1C=C(c2ccc(Cl)cc2)Nc2nc(-c3ccc(Cl)cc3)nn21 (centres undefined) | ? | -16% | 12µM* | -64% | -23% | ?
Cc1ccsc1CCN1C(=O)N(c2ccccc2)C(=O)C1CC(=O)Nc1ccc(Cl)cc1 (centres undefined) | ? | 32µM* | -5% | -26% | ? | ?
Cc1nc2c(-c3ccccc3)c(C)[nH]n2c(=O)c1Cc1ccc(C(C)C)cc1 | ? | 8.9µM* | 5% | -42% | 6% | ?
Cc1oc(-c2cccc(Cl)c2)nc1CN1CCC(C(=O)NC(C)c2ccccc2)CC1 (centres undefined) | -5% | -10% | 0% | -15% | -12% | ?
CC1=C(C(=O)Nc2ccc(Cl)cc2)C(c2ccccc2)n2ncc(C(=O)Nc3ccccc3)c2N1 (centres undefined) | 25µM* | ? | ? | -55% | -21% | ?
O=C(Nc1cc(-c2nc3cc(Cl)ccc3o2)ccc1Cl)c1cccc2ccccc12 | 25% | -1% | 15% | 18µM* | 14% | 3%
O=C(CSc1nnc(-c2ccc([N+](=O)[O-])cc2)o1)Nc1ccccc1 | 67% | 1% | -1% | 1.8µM* | -1% | -5%
COc1cc(NC(=O)CSc2nc(-c3ccc(C(C)C)cc3)no2)cc(OC)c1 | ? | -1% | -14% | -86% | -11% | 9.1µM*
CC(C)OCc1cc(CN2CCN(c3ccccc3)CC2)c(O)c2ncccc12 | 13µM* | ? | ? | -43% | ? | 5.1µM*
SMILES | HTT prom inh | S16 viability | mTORC1 inh | HTT-AS promoter | FH mod | PMP22 txn prim
O=C(NCc1cccc(Cl)c1)C1CCCN(c2nn3cc(-c4ccc(F)cc4)nc3s2)C1 (centres undefined) | 2.5µM* | ? | 2% | -70% | -10% | -27%
C#Cc1cccc(Nc2ncnc3cc4c(cc23)OCCOCCOCCO4)c1 | . | . | . | . | -4% | .
Cc1ncc(CCCN(C)C)cc1Nc1ncc2c(n1)-c1ccc(C(F)(F)F)cc1NC(=S)C2 | . | . | . | . | 23% | .
C=C1C(OC(C)=O)C(=O)C2C(C)(C)C(O)CCC2(C)C1CC(OC(C)=O)/C(C)=C/COC(C)=O (centres undefined) | . | . | . | . | 7%[53.3 µM] | .
COc1ccc(-c2noc(CSc3nnc(-c4ccncc4)n3-c3ccc(OC)cc3)n2)cc1 | -30% | ? | -3% | -36% | ? | 2.4µM*
CC(CO[C@@H]1O[C@H](COC(=O)/C=C/c2ccc(O)c(O)c2)[C@@H](O)[C@H](O)[C@H]1O)C1(O)COC(=O)C1 (some centres undefined) | . | . | . | . | -2%[53.3 µM] | .
Cn1cc(S(=O)(=O)c2ccc(Cl)cc2)c2cccc(N3CCNCC3)c21 | . | . | . | . | 21% | .
Cc1ccc(CN2C(=O)C(O)(CC(=O)c3ccc(C)cc3)c3ccccc32)cc1 (centres undefined) | -20% | ? | 9.3µM* | -19% | -11% | 7.6µM*
COc1ccc(CNC(=O)c2cc(-c3ccc(OC)c(OC)c3)nc3n[nH]c(-c4ccc(C)cc4)c23)cc1 | ? | -13% | 15µM* | -41% | -24% | ?
O=C(O)c1ccc2nc(-c3cc4cccc(O)c4oc3=O)[nH]c2c1 | ? | ? | 4% | -62% | 22µM* | -2%
Cc1[nH]n2c(=O)cc(-c3ccc(Cl)cc3)nc2c1-c1ccccc1 | ? | 10µM* | ? | -59% | ? | 8.5µM*
O=c1nc(-c2ccccn2)sc2ccccc12 | . | . | . | . | 9% | .
O=C(C[C@@H]1C(C(=O)O)=CO[C@@H](O[C@@H]2O[C@H](CO)[C@@H](O)[C@H](O)[C@H]2O)/C1=C\CO)OCCc1ccc(O)cc1 | . | . | . | . | 6%[53.3 µM] | .
CC(=O)N1CCc2c(sc3c2c(=O)n(-c2ccc(C)cc2)c(=O)n3CC(=O)Nc2ccccc2)C1 | 35% | -4% | -11% | -8% | -13% | -32%
